We go through five compounds from PubChem BioAssay (EPA / NIEHS).

Test [1] can be described thus: ATG_TCF_b_cat_CIS: Attagene CIS-FACTORIAL HepG2 Assay for human T-Cell-Factor with beta-catenin (TCF/b-cat) (AID 2282965; active = hit-call score of the fitted dose curve at least 0.9, where 1 is the maximum; inactive = score below 0.9). Particulars: HepG2 TCF/beta-catenin cis-reporter transcription, actives raise or lower the signal. Put shortly:
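In this cis-format system, transfected HepG2 cells report endogenous transcription factor activity. Readout after 24 h exposure is reporter transcript abundance from RT-PCR and capillary electrophoresis, analysed for gain or loss of signal versus DMSO.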

Test [2] in a line: ATG_TAL_CIS: Attagene CIS-FACTORIAL HepG2 Assay for human TAL Basal Promoter (AID 2282966; active = hit-call score of the fitted dose curve at least 0.9, where 1 is the maximum; inactive = score below 0.9;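 note: background control endpoint measuring basal TAL promoter reporter mRNA not a specific factor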). Particulars: HepG2 Attagene cis-factorial TAL promoter reporter; actives raise or lower the signal. An outline of the steps:
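After 24 hours of chemical exposure, transfected HepG2 cells yielded RNA that was converted to 6-FAM-labelled, HpaI-digested reporter fragments for capillary electrophoresis. Values derive from bidirectional fitting against DMSO controls.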

Test [3] in a line: ATG_TGFb_CIS: Attagene CIS-FACTORIAL HepG2 Assay for human Transforming Growth Factor (TGF) (AID 2282967; active = hit-call score of the fitted dose curve at least 0.9, where 1 is the maximum; inactive = score below 0.9). The settings on record: HepG2 Attagene CIS TGFb reporter, mRNA transcription; actives raise or lower the signal. Put shortly:
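Transient MRTU transfection of HepG2 (FuGene 6). Dose 24 h. TriZol RNA, oligo(dT) RT, PCR, 6-FAM primer extension, HpaI cut, CE. Bidirectional fit, DMSO = baseline.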

Test [4] can be described thus: ATG_VDRE_CIS: Attagene CIS-FACTORIAL HepG2 Assay for human Vitamin D Receptor Element (VDRE) (AID 2282968; active = hit-call score of the fitted dose curve at least 0.9, where 1 is the maximum; inactive = score below 0.9). The settings on record: HepG2 VDRE cis-reporter transcription, actives raise or lower the signal. Put shortly:
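Transfected HepG2 reporter cells, chemical treatment 24 h. RNA isolated, cDNA amplified with reporter-specific primers, products analysed by capillary electrophoresis. Endpoint fitted in both directions versus DMSO.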

Test [5] addresses Nuclear receptor subfamily 1 group I member 3 (Homo sapiens) (UniProt Q14994). Put plainly: ATG_CAR_TRANS: Attagene TRANS-FACTORIAL HepG2 Assay for human Constitutive Androstane Receptor (CAR) (AID 2282969).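 Note: activators raise reporter mRNA above DMSO so AC50 marks induction.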 Particulars: HepG2 Attagene TRANS-FACTORIAL CAR reporter. Put shortly: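 Steps: transient transfection of HepG2 with multiple GAL4-UAS reporter units; 24 h compound incubation; RNA isolation, RT-PCR, 6-FAM primer extension, HpaI digest; capillary electrophoresis. Gain-of-signal relative to DMSO negative control.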

The target in test [6] is Estrogen receptor (Homo sapiens) (UniProt P03372). Put plainly: ATG_ERa_TRANS: Attagene TRANS-FACTORIAL HepG2 Assay for human Estrogen Receptor alpha (ERa) (AID 2282970). The settings on record: HepG2 Attagene TRANS ERa GAL4 reporter, mRNA. An outline of the steps:
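Liver-derived HepG2 cells expressing chimeric nuclear receptor-Gal4 proteins from transient transfection were exposed for 24 hours. Gain of reporter mRNA signal versus DMSO, read by capillary electrophoresis of FAM-labelled PCR products, was recorded.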

In test [7] the target is X-box-binding protein 1 (Homo sapiens) (UniProt P17861). Put plainly: ATG_Xbp1_CIS: Attagene CIS-FACTORIAL HepG2 Assay for human X-box Binding Protein 1 (XBP1) (AID 2282972; active = hit-call score of the fitted dose curve at least 0.9, where 1 is the maximum; inactive = score below 0.9). Particulars: HepG2 XBP1 cis-element reporter, Attagene multiplex; actives raise or lower the signal. An outline of the steps:
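Multiplexed cis-reporter readout in transfected HepG2 liver cells. Exposure lasted 24 hours. Activity in either direction was fitted against DMSO as negative control and baseline.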

The nature of test [8]: ATG_M_19_TRANS: Attagene TRANS-FACTORIAL HepG2 Assay for M19 Transcription Factor (Internal Marker) (AID 2282974). The settings on record: HepG2 Attagene TRANS-FACTORIAL M19 internal marker reporter. Put shortly:
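Background-control readout: after 24 h chemical exposure of transfected HepG2 carrying GAL4-driven reporter units, RNA was reverse-transcribed, amplified, fluorescently labeled and sized by capillary electrophoresis; gain-of-signal fit against DMSO.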

Test [9] deals with Bile acid receptor (Homo sapiens) (UniProt Q96RI1). Put plainly: ATG_FXR_TRANS: Attagene TRANS-FACTORIAL HepG2 Assay for Farnesoid X Receptor (FXR) (AID 2282979).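 Note: hits raise reporter mRNA above DMSO so AC50 marks FXR activation.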 The settings on record: HepG2 Attagene TRANS FXR-GAL4 reporter transcription. Put shortly: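 Transient transfection of HepG2 with multiplexed GAL4-UAS reporter units; exogenous FXR-GAL4 chimera. Dose 24 h → TriZol RNA → oligo(dT) RT → PCR, 6-FAM primer extension, HpaI cut → CE. Gain vs DMSO.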

In test [10] the target is Oxysterols receptor LXR-beta (Homo sapiens) (UniProt P55055). Put plainly: ATG_LXRb_TRANS: Attagene TRANS-FACTORIAL HepG2 Assay for human Liver X Receptor beta (LXRb) (AID 2282981). The settings on record: HepG2 Attagene TRANS GAL4-LXRb reporter, mRNA. An outline of the steps:
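Liver-derived HepG2 cells transfected with Gal4-responsive reporters were dosed for 24 h. Activation was scored as rise in reporter mRNA, by RT-PCR and capillary electrophoresis, above DMSO baseline.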

The nature of test [11]: ATG_M_06_TRANS: Attagene TRANS-FACTORIAL HepG2 Assay for M06 Transcription Factor (Internal Marker) (AID 2282983).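 Note: reporter transcript level by RT-PCR then capillary electrophoresis fluorescence.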 The settings on record: HepG2 Attagene TRANS M06 internal marker reporter. Put shortly: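 Background control endpoint: reporter mRNA from transiently transfected HepG2 after 24 h dosing, detected by RT-PCR with capillary electrophoresis fluorescence. Analysed for gain versus DMSO.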

Test [12] is described as follows: ATG_M_32_TRANS: Attagene TRANS-FACTORIAL HepG2 Assay for M32 Transcription Factor (Internal Marker) (AID 2282984).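 Note: transcript level of a background control reporter unit measured by RT-PCR and capillary electrophoresis.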 Particulars: HepG2 Attagene TRANS M32 internal marker reporter. An outline of the steps:
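Fluorescence-detected mRNA induction, HepG2 liver cells, 24 h after dosing. Multiple GAL4-UAS reporter units introduced by transient transfection; background-control endpoint analysed for gain of signal against DMSO.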

Test [13] deals with Transcriptional activator Myb (Homo sapiens) (UniProt P10242). The experiment in a line: ATG_Myb_CIS: Attagene CIS-FACTORIAL HepG2 Assay for human Myeloblastosis (Myb) Proto-Oncogene Transcription Factor (AID 2282986; active = hit-call score of the fitted dose curve at least 0.9, where 1 is the maximum; inactive = score below 0.9). Particulars: HepG2 Attagene CIS-FACTORIAL Myb reporter transcription; actives raise or lower the signal. An outline of the steps:
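Reporter mRNA is quantified by RT-PCR and capillary electrophoresis 24 h after dosing HepG2 cells transfected with cis-regulated reporter units, which track endogenous transcription factor activity. Gain and loss of signal are fitted versus DMSO baseline.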

Test [14] concerns the target Steroid hormone receptor ERR1 (Homo sapiens) (UniProt P11474). Put plainly: ATG_ERRa_TRANS: Attagene TRANS-FACTORIAL HepG2 Assay for human Estrogen-Related Receptor alpha (ERRa) (AID 2282971). Particulars: HepG2 Attagene TRANS reporter, ERRa transactivation. An outline of the steps:
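Reporter transcript induction was quantified by RT-PCR and capillary electrophoresis of FAM-labelled, HpaI-cut products after 24 h treatment of HepG2 cells carrying transiently transfected GAL4-UAS reporter units and an exogenous ERRa-Gal4 fusion; activity scored as increase over DMSO.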

Test [15] concerns the target Oxysterols receptor LXR-alpha (Homo sapiens) (UniProt Q13133). The experiment in a line: ATG_LXRa_TRANS: Attagene TRANS-FACTORIAL HepG2 Assay for human Liver X Receptor alpha (LXRa) (AID 2282980). Particulars: HepG2 Attagene TRANS reporter, LXRa transactivation. Put shortly: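 Transfect HepG2 with GAL4-UAS multiplex reporter constructs (TRANS format, chimeric receptor-GAL4); treat 24 h; extract RNA, reverse-transcribe, PCR-amplify, FAM-label, HpaI-digest; resolve fragments by capillary electrophoresis. Upward response vs DMSO.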

Test [16] has as its target Glucocorticoid receptor (Homo sapiens) (UniProt P04150). Put plainly: ATG_GR_TRANS: Attagene TRANS-FACTORIAL HepG2 Assay for human Glucocorticoid Receptor (GR) (AID 2282978).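 Note: activators score as hits since higher reporter transcript over DMSO is fitted.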 The settings on record: HepG2 Attagene TRANS GR reporter, mRNA transcription. An outline of the steps: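 Readout is reporter transcript from a chimeric GR-Gal4 acting on GAL4-UAS in transfected human HepG2 liver cells after 24 h exposure, quantified by RT-PCR and capillary electrophoresis. Activation fitted upward against DMSO.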

The target in test [17] is Hepatocyte nuclear factor 4-alpha (Homo sapiens) (UniProt P41235). Put plainly: ATG_HNF4a_TRANS: Attagene TRANS-FACTORIAL HepG2 Assay for human Hepatocyte Nuclear Factor 4 alpha (HNF4a) (AID 2282982). The settings on record: HepG2 HNF4a transactivation reporter, mRNA readout. Put shortly: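 Using HepG2 liver cells transfected with GAL4-UAS reporter units, chemical-induced mRNA increases were assessed after 24 hours. Fluorescent RT-PCR fragments were separated by capillary electrophoresis and compared with DMSO negative controls.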

Test [18] in a line: ATG_GAL4_TRANS: Attagene TRANS-FACTORIAL HepG2 Assay for GAL4 (Internal Marker) (AID 2282976). Particulars: HepG2 Attagene TRANS GAL4 internal marker reporter. An outline of the steps:
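First, HepG2 cells were transfected with reporter units under GAL4-UAS control. Next, they were treated with chemical for 24 h. Finally, RNA was reverse-transcribed, PCR-amplified, FAM-labelled and resolved by capillary electrophoresis, with induction scored against DMSO.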

For test [19], the target named is Nuclear receptor subfamily 4 group A member 2 (Homo sapiens) (UniProt P43354). Put plainly: ATG_NURR1_TRANS: Attagene TRANS-FACTORIAL HepG2 Assay for human Nuclear Receptor Related Protein 1 (NURR1) (AID 2282985). Particulars: HepG2 Attagene TRANS reporter, mRNA readout. Put shortly:
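Chimeric NR-Gal4 proteins were expressed in human HepG2 cells bearing GAL4-UAS reporter units, and induced reporter mRNA was quantified 24 h post-dosing by RT-PCR and capillary electrophoresis.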

Structures are written as SMILES. Values joined by “and” are separate entries in the source; they are usually repeats but may differ in a detail not shown here. Identical values can stand only once. Records with an inconclusive call do not appear. More than one record can exist for a structure, and the calls need not agree. Active and inactive are the calls of the source. Rule for the calls, unless noted: active = hit-call score of the fitted dose curve at least 0.9, where 1 is the maximum; inconclusive = response in the unintended direction; inactive = score below 0.9.

Chain of Glucocorticoid receptor (Homo sapiens) (P04150 whole entry, looked up, the tested form may be a part): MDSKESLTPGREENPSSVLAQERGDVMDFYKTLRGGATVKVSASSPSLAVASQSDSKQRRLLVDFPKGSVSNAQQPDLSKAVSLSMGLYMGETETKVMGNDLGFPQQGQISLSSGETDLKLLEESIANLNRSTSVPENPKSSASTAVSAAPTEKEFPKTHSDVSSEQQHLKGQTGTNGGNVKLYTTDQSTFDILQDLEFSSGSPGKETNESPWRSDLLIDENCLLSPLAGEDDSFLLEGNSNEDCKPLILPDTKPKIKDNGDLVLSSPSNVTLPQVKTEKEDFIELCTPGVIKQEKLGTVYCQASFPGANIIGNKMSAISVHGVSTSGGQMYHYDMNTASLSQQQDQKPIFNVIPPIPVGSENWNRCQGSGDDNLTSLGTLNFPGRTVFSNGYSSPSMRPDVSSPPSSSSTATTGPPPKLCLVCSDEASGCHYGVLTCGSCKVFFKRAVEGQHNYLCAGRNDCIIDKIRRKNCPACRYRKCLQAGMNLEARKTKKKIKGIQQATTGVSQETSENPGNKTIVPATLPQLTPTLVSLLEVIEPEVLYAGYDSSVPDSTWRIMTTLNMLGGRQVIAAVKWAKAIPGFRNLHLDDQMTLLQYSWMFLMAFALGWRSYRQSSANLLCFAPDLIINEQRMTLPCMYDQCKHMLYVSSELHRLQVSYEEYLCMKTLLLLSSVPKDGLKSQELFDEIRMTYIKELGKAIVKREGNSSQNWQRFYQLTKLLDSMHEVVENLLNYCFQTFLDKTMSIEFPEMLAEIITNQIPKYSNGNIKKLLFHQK
Chain of Nuclear receptor subfamily 1 group I member 3 (Homo sapiens) (Q14994 whole entry, looked up, the tested form may be a part): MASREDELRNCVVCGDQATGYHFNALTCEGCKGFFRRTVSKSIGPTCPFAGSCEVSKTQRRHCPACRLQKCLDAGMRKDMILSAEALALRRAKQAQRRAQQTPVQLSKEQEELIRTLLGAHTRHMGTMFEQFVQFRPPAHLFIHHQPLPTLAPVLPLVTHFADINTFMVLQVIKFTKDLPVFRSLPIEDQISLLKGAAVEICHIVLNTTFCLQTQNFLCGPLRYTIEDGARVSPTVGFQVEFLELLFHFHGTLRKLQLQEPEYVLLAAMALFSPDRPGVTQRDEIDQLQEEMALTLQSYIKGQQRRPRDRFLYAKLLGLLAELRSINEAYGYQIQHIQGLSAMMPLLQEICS
Chain of Transcriptional activator Myb (Homo sapiens) (P10242 whole entry, looked up): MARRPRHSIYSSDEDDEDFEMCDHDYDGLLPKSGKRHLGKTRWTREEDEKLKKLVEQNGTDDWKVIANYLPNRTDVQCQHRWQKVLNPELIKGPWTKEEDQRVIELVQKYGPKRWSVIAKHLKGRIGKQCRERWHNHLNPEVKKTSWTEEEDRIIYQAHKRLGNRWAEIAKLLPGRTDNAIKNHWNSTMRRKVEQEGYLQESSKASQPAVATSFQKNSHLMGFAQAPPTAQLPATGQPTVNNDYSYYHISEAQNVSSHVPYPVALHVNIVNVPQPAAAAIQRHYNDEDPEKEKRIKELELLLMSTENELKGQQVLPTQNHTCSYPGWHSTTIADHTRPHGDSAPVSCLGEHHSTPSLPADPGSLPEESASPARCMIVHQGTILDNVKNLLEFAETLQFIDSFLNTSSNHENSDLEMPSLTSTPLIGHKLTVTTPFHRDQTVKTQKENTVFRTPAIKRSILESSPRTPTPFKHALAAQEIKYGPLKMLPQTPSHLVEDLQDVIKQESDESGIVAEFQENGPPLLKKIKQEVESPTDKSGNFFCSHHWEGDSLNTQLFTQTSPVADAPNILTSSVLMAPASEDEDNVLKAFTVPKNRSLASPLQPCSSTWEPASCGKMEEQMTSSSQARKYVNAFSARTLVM
Chain of X-box-binding protein 1 (Homo sapiens) (P17861 whole entry, looked up): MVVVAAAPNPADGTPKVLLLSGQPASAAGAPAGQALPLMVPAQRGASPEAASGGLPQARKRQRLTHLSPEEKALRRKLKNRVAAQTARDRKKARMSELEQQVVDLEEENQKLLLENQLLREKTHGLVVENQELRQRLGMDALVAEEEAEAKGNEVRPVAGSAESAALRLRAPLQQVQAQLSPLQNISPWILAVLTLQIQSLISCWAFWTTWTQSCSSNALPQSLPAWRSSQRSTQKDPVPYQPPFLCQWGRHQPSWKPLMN
Chain of Estrogen receptor (Homo sapiens) (P03372 whole entry, looked up, the tested form may be a part): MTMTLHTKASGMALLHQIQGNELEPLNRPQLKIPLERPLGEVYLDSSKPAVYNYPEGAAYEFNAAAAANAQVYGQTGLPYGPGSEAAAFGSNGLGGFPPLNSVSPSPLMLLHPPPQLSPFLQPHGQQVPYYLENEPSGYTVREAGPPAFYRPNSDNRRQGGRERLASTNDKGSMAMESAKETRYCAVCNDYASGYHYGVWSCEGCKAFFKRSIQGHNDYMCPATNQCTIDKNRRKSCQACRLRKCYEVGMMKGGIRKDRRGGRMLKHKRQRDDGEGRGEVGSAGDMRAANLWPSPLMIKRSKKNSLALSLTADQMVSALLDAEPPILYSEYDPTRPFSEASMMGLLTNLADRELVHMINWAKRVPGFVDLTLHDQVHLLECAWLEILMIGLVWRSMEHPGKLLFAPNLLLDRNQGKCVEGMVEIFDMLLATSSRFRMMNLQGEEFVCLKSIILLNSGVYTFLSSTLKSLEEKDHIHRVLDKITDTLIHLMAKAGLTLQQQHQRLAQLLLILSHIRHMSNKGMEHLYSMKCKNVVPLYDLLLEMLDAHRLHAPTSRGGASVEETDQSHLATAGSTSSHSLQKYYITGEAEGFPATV
Chain of Oxysterols receptor LXR-beta (Homo sapiens) (P55055 whole entry, looked up, the tested form may be a part): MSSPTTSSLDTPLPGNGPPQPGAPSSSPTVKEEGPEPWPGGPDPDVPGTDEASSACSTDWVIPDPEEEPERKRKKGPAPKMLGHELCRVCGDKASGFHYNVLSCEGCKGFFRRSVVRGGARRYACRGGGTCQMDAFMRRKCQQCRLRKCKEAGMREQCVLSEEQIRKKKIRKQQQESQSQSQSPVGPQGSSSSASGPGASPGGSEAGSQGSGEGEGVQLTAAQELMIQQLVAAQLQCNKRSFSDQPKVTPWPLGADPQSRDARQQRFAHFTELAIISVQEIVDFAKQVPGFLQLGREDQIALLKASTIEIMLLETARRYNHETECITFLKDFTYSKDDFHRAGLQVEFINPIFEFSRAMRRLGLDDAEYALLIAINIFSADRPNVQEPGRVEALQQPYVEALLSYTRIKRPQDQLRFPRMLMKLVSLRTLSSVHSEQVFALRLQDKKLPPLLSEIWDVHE
Chain of Oxysterols receptor LXR-alpha (Homo sapiens) (Q13133 whole entry, looked up, the tested form may be a part): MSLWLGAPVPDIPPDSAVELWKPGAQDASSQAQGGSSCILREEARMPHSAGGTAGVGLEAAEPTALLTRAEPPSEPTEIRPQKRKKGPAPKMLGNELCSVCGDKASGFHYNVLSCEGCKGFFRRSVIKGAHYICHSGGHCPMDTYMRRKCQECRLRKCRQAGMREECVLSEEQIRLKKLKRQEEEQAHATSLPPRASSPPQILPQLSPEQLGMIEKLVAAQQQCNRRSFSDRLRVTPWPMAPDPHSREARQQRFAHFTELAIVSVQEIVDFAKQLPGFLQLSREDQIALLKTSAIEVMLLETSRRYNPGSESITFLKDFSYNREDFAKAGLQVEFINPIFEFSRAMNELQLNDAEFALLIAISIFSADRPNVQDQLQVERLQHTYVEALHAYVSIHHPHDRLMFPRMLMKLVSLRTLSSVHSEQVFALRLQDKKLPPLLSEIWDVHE
Chain of Hepatocyte nuclear factor 4-alpha (Homo sapiens) (P41235 whole entry, looked up, the tested form may be a part): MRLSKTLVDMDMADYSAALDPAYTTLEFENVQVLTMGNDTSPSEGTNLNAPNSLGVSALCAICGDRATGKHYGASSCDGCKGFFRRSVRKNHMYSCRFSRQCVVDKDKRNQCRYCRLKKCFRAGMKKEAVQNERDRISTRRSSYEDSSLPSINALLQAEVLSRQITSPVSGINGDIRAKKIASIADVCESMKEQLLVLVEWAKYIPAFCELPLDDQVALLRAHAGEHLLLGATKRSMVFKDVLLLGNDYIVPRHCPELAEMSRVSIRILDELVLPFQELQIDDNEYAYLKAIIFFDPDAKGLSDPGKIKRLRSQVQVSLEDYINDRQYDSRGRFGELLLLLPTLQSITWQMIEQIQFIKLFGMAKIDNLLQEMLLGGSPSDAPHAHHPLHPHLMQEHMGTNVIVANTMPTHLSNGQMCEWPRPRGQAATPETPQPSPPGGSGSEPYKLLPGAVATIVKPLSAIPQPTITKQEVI
Chain of Nuclear receptor subfamily 4 group A member 2 (Homo sapiens) (P43354 whole entry, looked up, the tested form may be a part): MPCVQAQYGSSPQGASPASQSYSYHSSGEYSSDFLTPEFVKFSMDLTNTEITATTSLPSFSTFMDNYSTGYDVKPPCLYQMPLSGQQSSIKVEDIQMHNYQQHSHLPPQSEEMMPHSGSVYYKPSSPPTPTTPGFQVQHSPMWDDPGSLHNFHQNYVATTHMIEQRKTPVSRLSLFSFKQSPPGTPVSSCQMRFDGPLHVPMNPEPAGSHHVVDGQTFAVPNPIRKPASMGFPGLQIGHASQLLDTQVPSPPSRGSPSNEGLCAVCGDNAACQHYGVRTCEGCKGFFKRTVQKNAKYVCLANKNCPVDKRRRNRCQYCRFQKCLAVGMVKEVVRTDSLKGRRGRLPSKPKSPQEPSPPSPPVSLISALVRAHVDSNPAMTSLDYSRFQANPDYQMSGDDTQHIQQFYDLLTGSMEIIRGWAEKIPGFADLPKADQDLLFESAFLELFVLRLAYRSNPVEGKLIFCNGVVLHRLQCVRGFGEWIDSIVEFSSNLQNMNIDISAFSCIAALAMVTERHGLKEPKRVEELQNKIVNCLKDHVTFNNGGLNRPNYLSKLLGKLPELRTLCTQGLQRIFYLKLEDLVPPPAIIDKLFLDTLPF

On to `CCCCOCCOC(=O)c1ccccc1C(=O)OCCOCCCC`, for which the compound was classed as inactive in test [1], in test [2], in test [3], in [5], in test [6] and in test [7]. For the same compound, the result in test [8], in [9], in test [10], in [11], in test [12] and in [13] was inactive. Further, the AC50 in test [4] was 11 µM (active).

In the case of `CC(=O)OCC=C(C)CCC=C(C)CCC=C(C)C`, the AC50 in test [1] was 148 µM (active); in test [2] it was 100 µM (active); in test [6], 9.02 µM (active); in test [7], 151 µM (active). The outcome in test [3], in test [4], in test [5], in test [14], in test [15] and in [11] was inactive. The compound was called inactive in test [13].

Consider `O=C(c1ccc(OCCN2CCCCC2)cc1)c1c(-c2ccc(O)cc2)sc2cc(O)ccc12`, for which the AC50 was 11.1 µM (active) and 15.5 µM (active) in test [1]; 14.7 µM (active) in test [3]; 11.1 µM (active) and 8.64 µM (active) and 12 µM (active) in test [7]; 18.5 µM (active) in [13]. Besides, the call in test [1], in test [3], in test [4], in test [7], in test [8] and in test [16] was inactive. Moreover, the call in test [15], in test [10], in [17], in test [11], in test [12] and in [13] was inactive.

Take `CC(C)(C)c1ccc(S)cc1`: the call in test [1], in test [2], in test [3], in test [4], in test [5] and in [6] was inactive. In addition, the compound was classed as inactive in [7], in [18], in [16], in [11], in test [12] and in test [13].

`CCCO[Si](OCCC)(OCCC)OCCC`: the compound was called inactive in test [1], in test [2], in test [3], in [4], in test [5] and in [6]. Moreover, the result in test [7], in [8], in test [18], in test [16], in test [12] and in test [19] was inactive. Also, in [13], the outcome was inactive.
